Screens deposited in PubChem by several laboratories.
Hits are enriched below; roughly 2.3% of the tested compounds scored in any of these assays.
BCLXL inh: inhibitors of human Bcl-xL, primary screen, biochemical, fluorescence polarization, HTS; Bcl-2-like protein 1 (Homo sapiens), Q07817; GST-Bcl-xL / FITC-Bim BH3 peptide fluorescence polarization; inhibition, % at 10.9 µM; 0.7% of 320,000 active; AID 2129, 2009;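 active means inhibition above the mean of all tested compounds plus 3 SD, cutoff set per campaign, cut at about 30% in these data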;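 further: 0% = DMSO wells and 100% = unlabeled Bim-BH3 peptide competitor; inhibitors lower millipolarization by displacing the labeled peptide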
Target sequence (Q07817 whole entry, looked up): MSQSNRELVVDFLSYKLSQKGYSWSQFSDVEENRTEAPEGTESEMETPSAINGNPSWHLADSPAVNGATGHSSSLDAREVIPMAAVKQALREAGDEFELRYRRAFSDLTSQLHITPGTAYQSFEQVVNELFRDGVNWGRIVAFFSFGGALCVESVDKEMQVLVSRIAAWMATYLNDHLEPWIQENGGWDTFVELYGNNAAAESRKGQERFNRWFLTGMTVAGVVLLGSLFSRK
Mcl1 Bid PPI: Mcl-1/Bid binding inhibitors, primary screen, biochemical, TR-FRET, 1536-well. Induced myeloid leukemia cell differentiation protein Mcl-1 (Homo sapiens), Q07820. TR-FRET Mcl-1/Bid-Dy647 peptide binding. inhibition, % at 21.7 µM. 0.97% of 220,000 active. AID 1021, 2008;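 active means compounds that cut the binding signal by more than half at the single screening dose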;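 further: His-tagged Mcl-1 with europium anti-His antibody binding Bid BH3 peptide; 0% = Mcl-1 plus peptide wells and 100% = peptide-only wells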
Bim-Mcl-1: inhibitors of Bim peptide binding to Mcl-1, primary screen, biochemical, bead-based flow cytometry, multiplex; 0.1% of 190,000 active; inhibition, % at 10 µM; Bim peptide-Mcl-1 binding; Induced myeloid leukemia cell differentiation protein Mcl-1 (Homo sapiens), Q07820; AID 1009, 2008; in the data active means inhibition above about 40%;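 further: 0% = no compound tracer wells and 100% = peptide blocker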
MCL1-BIM inh: inhibitors of MCL1 binding to BIM-BH3, primary screen, biochemical, fluorescence polarization | inhibition, % at 10.9 µM | 0.68% of 320,000 active | GST-MCL1 / FITC-Bim-BH3 fluorescence polarization | Induced myeloid leukemia cell differentiation protein Mcl-1 (Homo sapiens), Q07820;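 active means inhibition above the mean inhibition of all tested compounds plus 3 SD, set per campaign, cut at about 40% in these data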;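 further: 0% = DMSO wells and 100% = unlabeled Bim-BH3 peptide control; higher means more loss of mP so more displacement of Bim peptide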
GLD-1 RNA inh: GLD-1/TGE RNA complex disruptors, primary screen, biochemical, fluorescence polarization. 0.44% of 320,000 active. Female germline-specific tumor suppressor gld-1 (Caenorhabditis elegans), Q17339. inhibition, % at 5.96 µM. AID 2280, 2010. purified GLD-1 + fluorescein TGE RNA;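 active means percent inhibition above a per-plate cutoff, the plate mean of test compounds plus 3 SD, cut at about 30% in these data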;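 further: 0% = DMSO wells with GLD-1 and probe and 100% = wells lacking GLD-1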
Target sequence (Q17339 whole entry, looked up): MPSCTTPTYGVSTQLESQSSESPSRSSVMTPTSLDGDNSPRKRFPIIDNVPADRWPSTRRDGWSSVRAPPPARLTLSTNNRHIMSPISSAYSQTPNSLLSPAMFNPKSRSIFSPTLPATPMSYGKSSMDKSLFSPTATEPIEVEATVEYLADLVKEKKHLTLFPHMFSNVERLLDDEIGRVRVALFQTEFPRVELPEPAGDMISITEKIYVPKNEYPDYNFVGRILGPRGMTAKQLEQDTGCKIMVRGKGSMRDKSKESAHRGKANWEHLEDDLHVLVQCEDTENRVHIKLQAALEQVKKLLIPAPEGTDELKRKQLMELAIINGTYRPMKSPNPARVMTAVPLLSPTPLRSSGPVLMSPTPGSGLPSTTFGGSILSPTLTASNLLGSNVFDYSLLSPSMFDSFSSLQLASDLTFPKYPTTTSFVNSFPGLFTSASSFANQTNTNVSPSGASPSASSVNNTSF
Mcl1-Noxa inh: Mcl-1/Noxa binding inhibitors, primary screen, biochemical, TR-FRET, 1536-well. Induced myeloid leukemia cell differentiation protein Mcl-1 (Homo sapiens), Q07820. TR-FRET Mcl-1/Noxa peptide binding, 2 h. inhibition, % at 21.7 µM. 1.5% of 220,000 active. AID 1022, 2008;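 active means compounds that cut the protein-peptide binding signal by more than 50% relative to plate controls in a single-dose test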;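 further: His-tagged Mcl-1 with rhodamine Noxa BH3 peptide and terbium anti-His antibody; 0% = Mcl-1 plus Noxa peptide wells and 100% = peptide-only wells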
* marks the source's active call; other numbers are inactive results; nt = not tested or not shown.

SMILES | BCLXL inh | Mcl1 Bid PPI | Bim-Mcl-1 | MCL1-BIM inh | GLD-1 RNA inh | Mcl1-Noxa inh
N=c1cc(C2(O)CCCCC2)n2c(nc3ccccc32)s1 | -2 | 98* | 2 | 2 | -9 | 0
COc1cc(C(CC(=O)N2CCCC2)c2c(OC)cc(OC)c3ccc(=O)oc23)cc(OC)c1OC (stereo unspecified) | 36* | -53 | nt | 38 | 55* | -6
CCN(CC)CCCN1C=C2C(=O)C(C)(OC(=O)CCC(=O)OC)C(=O)C(Br)=C2C=C1c1ccc(OC)cc1 (stereo unspecified) | 31* | nt | nt | 30 | 14 | nt
COC(CNC(=O)C1CCN(S(=O)(=O)c2ccc3nc4c(c(C(=O)O)c3c2)CC(C)CC4)CC1)OC (stereo unspecified) | 31* | nt | nt | 33 | 5 | nt
COc1ccc(C(c2c(O)nc[nH]c2=O)c2c(O)nc[nH]c2=O)cc1 | 9 | -46 | nt | 8 | 6 | 8
COc1cc(/C=N/Nc2nc3ccccc3[nH]2)cc(OC)c1O | 7 | -67 | 0 | 4 | -7 | 73*
CCCCCCCC/C=C\CCCCCCCC(=O)O | 4 | -74 | nt | 4 | 2 | 63*
CN(C)c1nc2sc3c(c2c(=O)n1C)CC(C)(C)OC3 | 1 | -13 | -2 | 5 | 4 | 7
O=C(CN1C(=O)C2CCCCC2C1=O)OCc1nnc(-c2ccccc2)o1 (stereo unspecified) | 1 | 0 | -1 | -4 | 3 | 10
CCOC(=O)c1ccc(NC(=O)CN2CCN(C(=O)C3CCCO3)CC2)cc1 (stereo unspecified) | 4 | nt | nt | -1 | 3 | nt
O=C(/C=C/c1cccnc1)c1cccc(O)c1 | 3 | nt | nt | 10 | -2 | nt
C/C(=N\NC(=O)c1csc2ccccc12)c1ccc(O)cc1 | 0 | -25 | 1 | 3 | -3 | 15
O=C(O)c1cc(S(=O)(=O)Nc2ccc(N3CCCCC3)cc2)ccc1Cl | 6 | -48 | 2 | 2 | 10 | 46
COc1ccc(/C=C2/SC(=S)N(c3ccc(S(=O)(=O)Nc4nccs4)cc3)C2=O)cc1 | 4 | -61 | nt | 5 | 0 | 101*
CC1=Nc2cccc3cccc(c23)N1 | 22 | -21 | -3 | 25 | 0 | 93*
CN1CCC23c4ccccc4NC1C21CCN(C)C3Nc2ccccc21 | 2 | nt | nt | -1 | 9 | nt
Cc1ccc(C(=O)Nc2c(-c3cccs3)c(=O)c3ccccc3n2C)cc1 | 3 | 66* | 1 | 0 | -1 | 0
O=S(=O)(Nc1ccc(N2CCCCC2)cc1)c1ccc(F)c(F)c1 | 3 | -41 | 5 | 2 | 6 | 51*
O=C(N/N=C/c1cccnc1)c1ccc(CN2c3cccc4cccc(c34)S2(=O)=O)cc1 | -3 | -13 | 0 | 3 | -16 | 66*
O=C(CCc1ccccc1)NNC(=O)c1ccccc1F | 4 | -20 | -1 | -1 | 1 | 10
CCOC(=O)C1=C(CSc2nc(C)cc(C)c2C#N)OC(N)=C(C#N)C1c1ccccc1 (stereo unspecified) | 10 | -14 | -4 | -1 | 0 | 12
CCN(c1ccccc1)S(=O)(=O)c1ccc(F)cc1 | 3 | 14 | -2 | 0 | 5 | 14
CCCN1CCC(NC(=S)Nc2ccc([N+](=O)[O-])cc2)CC1 | 9 | -25 | -2 | 8 | 7 | 9
O=C(NCc1ccco1)c1cc2c(s1)CSC2 | 21 | -24 | -1 | 37 | 2 | 79*
CC1CC(CCN)(c2ccccc2)C(C)CN1C (stereo unspecified) | 4 | -16 | nt | 5 | 3 | 16
SMILES | BCLXL inh | Mcl1 Bid PPI | Bim-Mcl-1 | MCL1-BIM inh | GLD-1 RNA inh | Mcl1-Noxa inh
N#Cc1c(-c2ccncc2)c2c([nH]c1=S)CCCC2 | 8 | -77 | -6 | 1 | 3 | 39
CSC1=NSC2=NC(=O)/C(=C\c3coc4ccccc4c3=O)C(=N)N12 | -17 | -32 | -3 | -39 | -91 | -31
NC(=S)N/N=C/c1coc2c(ccc3ccccc32)c1=O | 0 | 76* | -4 | 5 | 12 | -2
O=C(NCc1nnc(SCC(=O)N2CCCC2)o1)c1c(F)cccc1Cl | 3 | -6 | -4 | 9 | 4 | -3
CCC(=O)NCc1cc(-c2nn(C)c(=O)c3ccccc23)ccc1C | 5 | 5 | -2 | 3 | 1 | 5
Cc1ccc(NNC(=S)Nc2ccc(C(C)C)cc2)c(C)c1 | 1 | -48 | -1 | 3 | 8 | -1
COc1ccc(C)cc1N(C(=O)c1ccc(F)cc1)c1nc2ccccc2s1 | 5 | 59* | 0 | -4 | 2 | 2
COc1ccc(C(=O)Nc2ccccc2C(=O)NC(Cc2c[nH]c3ccccc23)C(=O)O)cc1 (stereo unspecified) | -3 | -13 | 2 | -9 | 3 | 5
O=C1NC(=Nc2ccccc2)/C(=C/c2ccco2)S1 | 42* | -32 | -3 | 47* | -36 | 47
COc1ccccc1CNC(=O)Cn1nnnc1CN(C)C(C)C | 1 | nt | nt | -1 | 7 | nt
Cc1c(O)cc2c(c1O)C(=O)CC(c1ccc(O)cc1)O2 (stereo unspecified) | 4 | 65* | 1 | 18 | 2 | 86*
C=CCNC(=S)NNC(=O)c1ccccc1 | 3 | -41 | 0 | 9 | 2 | 3
COc1ccc(-n2c(SCC(=O)NCC3CCCO3)nc3c(c2=O)SC(C)C3)cc1 (stereo unspecified) | 3 | nt | nt | 5 | 1 | nt
[O-]c1c[n+](-c2ccc(-[n+]3cc([O-])on3)cc2)no1 | 10 | -30 | 3 | 23 | 8 | 57*
COc1ccc(NC(=S)NN2CCN(C)CC2)cc1 | 5 | -35 | -5 | 7 | 9 | nt
Cc1ccc(OCC(=O)Nc2sc3c(c2C#N)CCC3)cc1 | 3 | -22 | 2 | -1 | -1 | 39
O=c1c(=NNc2ccccc2Cl)c(=O)c2ccccc12 | nt | 57* | -3 | nt | nt | 33
Cn1c(=O)c(C(=O)COC(=O)c2cc(-c3ccco3)nc3ccccc23)c(N)n(CC2CC2)c1=O | 27 | -7 | 5 | 44* | 12 | 95*
Cc1cccn2c(=O)c3cc(C(=O)NCCCn4ccnc4)n(C)c3nc12 | 44* | -8 | 0 | 47* | 5 | 31
